Cycloheximide cs = Cycloheximide Counterscreen for Small Molecule Inhibitors of Shiga Toxin. cell reporter, cycloheximide protein synthesis inhibition counterscreen. hit rate 12% among 300,000. AID 2314, 2010. max response, %; in the data active = max response mostly above about 13%, no sharp cut-off; inactive = mostly below about 14%; also: read at 38.3 µM for the half of the compounds with a filed dose; 0% is about no effect
NS1 inh = qHTS Assay for Inhibitors of Influenza NS1 Protein Function | hit rate 0.4% among 270,000 | AID 2326, 2010 | Potency, µM (doses to about 46.1 µM), inactives show top-dose activity, positive = more growth; also: potency is read from the fitted curve at half-maximal effect; actives are rising curves; nearly all actives have a fitted effect of over 50% in size
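In this qHTS, NS1 from influenza A is expressed in budding yeast, where it slows growth. Cells are switched from glucose to 2% galactose medium (pH 6.0, -URA), treated with compound, and growth recovery is read at OD600.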
Pf growth 96h = Primary qHTS for delayed death inhibitors of the malarial parasite plastid, 96 hour incubation | P. falciparum luciferase reporter growth, 96 h | hit rate 6.9% among 320,000 | AID 504834, 2011 | Potency, µM (top dose mostly 28.7 µM), inactives show at the top dose activity change, negative = inhibition, usual class: inhibitors; active = well fitted inhibition curve with a large enough effect; inconclusive = small, poorly fitted or top-dose-only effect, or another doubt; inactive = no such curve, though single readings can be large or run the other way; also: potency is read from the fitted curve at half-maximal effect; % is scaled to controls: 0 for no effect and ±100 for the full control effect
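96 h incubation, 37 C, 5% CO2, of luciferase-reporter P. falciparum-infected RBCs (2% hematocrit, 0.05% parasitemia final) with test compounds; endpoint luminescence.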
SARS PLpro yeast = qHTS of Yeast-based Assay for SARS-CoV PLP | S. cerevisiae expressing SARS-CoV PLpro, growth rescue | AID 485353, 2010 | hit rate 0.19% among 330,000 | Potency, µM (highest dose often 32.9 µM), for the others: top-dose activity, positive = growth rescue, hits mostly activators; also: potency is read from the fitted curve at half-maximal effect; 0% is about no effect; nearly all actives have a fitted effect of over 55% in size
Pf growth 48h = Primary qHTS for delayed death inhibitors of the malarial parasite plastid, 48 hour incubation; P. falciparum luciferase growth in erythrocytes, 48 h; Potency, µM (titrated, usually from 28.7 µM), for inactives: at the highest dose activity change, negative = inhibition, usual class: inhibitors; hit rate 5.9% among 310,000; AID 504832, 2011; active = well fitted inhibition curve with a large enough effect; inconclusive = small, poorly fitted or top-dose-only effect, or another doubt; inactive = no such curve, though single readings can be large or run the other way; also: potency is read from the fitted curve at half-maximal effect; % is scaled to controls: 0 for no effect and ±100 for the full control effect
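In quantitative HTS format, infected erythrocytes bearing luciferase-reporter parasites were treated for a single generation at 37 C. Luminescence after adding detection reagent served as the growth measure.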
Shiga inhibitor = A qHTS for Small Molecule Inhibitors of Shiga Toxin. hit rate 9.2% among 290,000. Vero cells, Shiga toxin protein synthesis inhibition reporter. inhibition, % at 38.7 µM; in the data active = inhibition mostly above about 28%, no sharp cut-off; inactive = mostly below about 43%; also: 0% is about no effect
* hit, by the source's call; ? = inconclusive; / = no result shown; [ ] = remark or other dose. Most compounds without a hit are left out; they make up all but 21% or so of the library. Unless noted, calls follow the shape of the full dose curve.

SMILES	Cycloheximide cs	NS1 inh	Pf growth 96h	SARS PLpro yeast	Pf growth 48h	Shiga inhibitor
COc1ccc(C2NC(=O)NC(O)(C(F)(F)F)C2C(=O)c2ccc(C)cc2)cc1 (stereo not drawn)	-6	4%	16%	-8%	2%	-11
CS(=O)(=O)Nc1cccc(C(=O)CC2(O)C(=O)Nc3ccc(Br)cc32)c1 (stereo not drawn)	0	-4%	/	6%	-15%	11
C/C(=N\NC(=O)COc1ccc(C(C)(C)C)cc1)c1cc2ccccc2o1	24*	22%	0%	-10%	189%	38*
COC(=O)Cn1cc(C#N)c2ccccc21	-2	6%[9.22 µM]	30%	-3%	-3%	27
COc1ccc(NC(=O)c2ccc(COc3ccccc3)o2)cc1	21*	-12%	83%	-4%	34%	24
Fc1ccc(-c2nnc(-c3ccc(Cl)cc3)o2)cc1	18*	-17%	57%	9%	/	46*
CCn1c(=O)c(-c2nc3ccccc3[nH]2)c(O)c2ccccc21	22*	/	?	-1%	-17%	35
CC(=O)c1ccc(N2CCc3ccccc3C2)c([N+](=O)[O-])c1	30*	1%	86%	-1%	92%	76*
O=C(NNC(=O)c1cc(OCC(F)(F)F)ccc1OCC(F)(F)F)c1cccc(C(F)(F)F)c1	20*	-17%	?	-2%	15µM*	56*
Clc1ccc(-c2nnc(-c3ccc(Br)o3)o2)c(Cl)c1	15*	-15%	40%	-4%	/	30
CCOC(=O)c1nn(-c2ccc(OC)cc2)c(=O)c2c(NC(=O)Cc3ccccc3)scc12	10	/	/	/	/	-1
Cc1cc(C)c2nc(N3CCC(C(=O)NCC4CCCO4)CC3)sc2c1 (stereo not drawn)	21*	-10%	5%	18%	3%	25
CC(=O)NCCOc1cccc2cccnc12	-1	12%	/	-11%	32%	-23
COc1ccc2c(c1)c(C(=O)CNc1nc(C)cs1)c(C)n2C	-4	-20%	2.9µM*	-32%	?	-23
C/C(=N\NC(=O)CN1CCOCC1)C(C)(C)C	1	-2%	26%	4%	11%	-2
COc1ccccc1N1CCN(C(c2cccs2)C(C)NS(=O)(=O)c2ccccc2)CC1 (stereo not drawn)	-1	/	7.4µM*	0%	?	3
CCc1nnc(NC(=O)c2cc(C)oc2C)s1	-1	1%	-15%	30%	-3%	-21
COc1cc2c(cc1OC)-c1cc(N3CCc4ccccc43)nc(=O)n1CC2	1	-2%	12µM*	0%	?	-4
NC(=O)NOCc1ccc(Cl)cc1Cl	-5	-2%	18%	3%	28%	2
CCCN1CCC(NCc2cn(C)nc2-c2ccc(Oc3ccccc3)cc2)CC1	6	1%	?	0%	1.7µM*	-10
CCOC(=O)CN1N=C(/C=C/c2ccc(OCC)cc2)CCC1=O	30*	/	?	-1%	54%	34
COc1ccc(C(=O)/C=C/c2cn(CC(O)CN3CCOCC3)c3ccccc23)cc1 (stereo not drawn)	12*	0%	5.2µM*	-5%	?	13
O=S(=O)(Nc1ncnc2sc3c(c12)CCC3)c1ccc(Cl)s1	-1	16%	66%	-21%	10%	12
CC(=O)Nc1ccc(SCC(CC(C)C)N2CCN(CCc3ccccc3)CCC2=O)cc1 (stereo not drawn)	-5	/	/	/	/	-9
S=C(Nc1cccc(Br)c1)c1ccccc1	45*	-24%	?	-90%	-3%	109*
SMILES	Cycloheximide cs	NS1 inh	Pf growth 96h	SARS PLpro yeast	Pf growth 48h	Shiga inhibitor
C[C@@]12C=Cc3occc3C1CC[C@@]13C[C@@H](CCC12)[C@@](O)(CO)C3 (stereo partly drawn)	0	/	/	/	/	23
Oc1[nH]c2ccccc2c1C=Nc1ccccc1	33*	-6%	97%	-2%	163%	74*
COc1cc(NS(=O)(=O)c2ccc(NC(=O)c3cccnc3)cc2)ncn1	-2	3%	-4%	1%	5%	-1
COc1ccc(N2C(=O)NC(=O)/C(=C/c3ccc4c(c3)Cc3ccccc3-4)C2=O)cc1	29*	/	14%	-9%	63%	34
CC1Cc2nc(SCC(=O)Nc3nc4ccccc4s3)n(C)c(=O)c2S1 (stereo not drawn)	-4	-12%	?	-22%	?	3
Cc1ccc2c(c1)cc1c(=O)n(CC(=O)N3CCCC3)nc(C)n12	5	0%	?	7%	15%	22
Cc1cccc(NC(=O)c2cc(=O)c3ccccc3o2)n1	24*	-18%	57%	0%	60%	56
COc1ccccc1CNC(=O)c1ccc(NC(=O)CC2SC(N3CCCC3)=NC2=O)cc1 (stereo not drawn)	/	/	/	-6%	/	/
Cc1[nH]c2ccccc2c1C(=O)C(C)OC(=O)c1ccccc1NCCO (stereo not drawn)	/	/	?	-5%	?	/
CCOC(=O)c1sc(-c2ccc(OC)cc2)cc1N	44*	-3%	-9%[5.75 µM]	-9%	103%	132*
Cc1ccc2nc(NC(=O)CN3C(=O)NC4(CCCCC4)C3=O)sc2c1	/	/	8%	8%	-2%	/
O=C(Cc1cccc2ccccc12)NCC(=O)Nc1ccccc1F	-2	0%	42%	22%	-9%	9
CCOc1cc(C(=O)N2CCC(CC3CC(c4cccc(Br)c4)=NO3)(C(=O)NCC3CCCCC3)CC2)cc(OCC)c1OCC (stereo not drawn)	-2	-12%	?	10%	0.37µM*	-7
CCOC(=O)C1CCCN(Cc2cc(=O)oc3cc(C)ccc23)C1 (stereo not drawn)	44*	-8%	16%	-7%	10%	69*
CCC(=O)N/C(N)=N/c1nc2ccccc2o1	61*	-44%	160%	-3%	81%	85*
COC(=O)c1cc2ccccc2c(-c2c(OC)c(C(=O)OC)cc3ccccc23)c1OC	12	-32%	12µM*	-22%	?	-8
COc1cccc(CN(C)Cc2c(O)ccc3ccccc23)c1	26	9%	-1%	-3%	?	24*
CCn1c(C)cc(/C=C2/NC(=O)N(c3ccccc3)C2=O)c1C	43*	13%	37%	-2%	?	97*
COc1ccccc1N1CCN(S(=O)(=O)c2ccc(NC(C)=O)cc2)CC1	-3	-7%	-6%	2%	?	-6
Cc1ccc(-c2nc(=S)c3c(n2Cc2cccnc2)CC(C)(C)OC3)cc1	-4	-3%	4%	0%	1%	-7
NNC(=O)COc1cccc2cccnc12	-3	-2%	-3%	25%	-10%	-9
CCc1nnc(NC(=O)CCC(=O)NCc2ccc(OC)cc2)s1	0	0%	33%	0%	46%	-10
CCCn1c(N)c(N(CCOC)C(=O)c2cc3c(s2)CCCCC3)c(=O)[nH]c1=O	-3	11%	13%	0%	18%	-11

Compound activity from PubChem.
